# Measurements reported in PubChem BioAssay AID1159580 (chemical genetic matrix, 2015).
# Hit rate of the full screen: of about 5,500 compounds, about 2,000 (36%) were called active. Another 18% or so got no clear call; they are omitted. The list shows a part of the results. Values without a mark were called inactive. Cut-off read from the data, not from the text of the source: active = normalized growth mostly below about 0.91 (no sharp cut-off); inconclusive = no clear call, values can overlap the other calls; inactive = mostly above about 0.92.
# Test: chemical genetic growth profiling, strain panel (AID 1159580);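 note: tested at 20 µM; growth read once vehicle control cultures reached saturation at 30 °C; 1 = growth at the plate median or of vehicle wells; lower values mean less growth of the strain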
# Conditions: growth OD
structure (smiles),measurement,setting,value
Nc1ncnc2c1ncn2C1O[C@H](COP(=O)(O)O)[C@@H](O)[C@H]1O (some centres not stated),normalized growth,"S. cerevisiae deletion strains, locus YJR075W, strain HOC1, stronger effect = lower value",1.04
same,normalized growth,"S. cerevisiae deletion strains, locus YKL009W, strain mrt4, stronger effect = lower value",1.02
same,normalized growth,"S. cerevisiae deletion strains, locus YKL068W, stronger effect = lower value",0.993
same,normalized growth,"S. cerevisiae deletion strains, locus YKL085W, strain MDH1 (second series), stronger effect = lower value",1
same,normalized growth,"S. cerevisiae deletion strains, locus YKL085W, strain MDH1, stronger effect = lower value",1
same,normalized growth,"S. cerevisiae deletion strains, locus YKL160W, strain elf1, stronger effect = lower value",1
same,normalized growth,"S. cerevisiae deletion strains, locus YKL190W, strain CNB1, stronger effect = lower value",1.01
same,normalized growth,"S. cerevisiae deletion strains, locus YKR001C, strain vps1, stronger effect = lower value",0.581 (active)
same,normalized growth,"S. cerevisiae deletion strains, locus YKR026C, strain gcn3, stronger effect = lower value",1
same,normalized growth,"S. cerevisiae deletion strains, locus YKR091W, strain srl3, stronger effect = lower value",0.995
same,normalized growth,"S. cerevisiae deletion strains, locus YLL001W, strain dnm1, stronger effect = lower value",1.03
same,normalized growth,"S. cerevisiae deletion strains, locus YLL026W, stronger effect = lower value",1.01
same,normalized growth,"S. cerevisiae deletion strains, locus YLL041C, strain sdh2, stronger effect = lower value",0.981
same,normalized growth,"S. cerevisiae deletion strains, locus YLR027C, strain aat2, stronger effect = lower value",1.02
same,normalized growth,"S. cerevisiae deletion strains, locus YLR039C, strain RIC1, stronger effect = lower value",1.04
same,normalized growth,"S. cerevisiae deletion strains, locus YLR058C, strain SHM2, stronger effect = lower value",1.02
same,normalized growth,"S. cerevisiae deletion strains, locus YLR102C, strain apc9, stronger effect = lower value",0.962
same,normalized growth,"S. cerevisiae deletion strains, locus YLR113W, strain HOG1, stronger effect = lower value",1
same,normalized growth,"S. cerevisiae deletion strains, locus YLR221C, strain rsa3, stronger effect = lower value",0.969
same,normalized growth,"S. cerevisiae deletion strains, locus YLR258W, strain gsy2, stronger effect = lower value",0.987
same,normalized growth,"S. cerevisiae deletion strains, locus YLR262C, strain YPT6 (second series), stronger effect = lower value",1.03
same,normalized growth,"S. cerevisiae deletion strains, locus YLR262C, strain YPT6, stronger effect = lower value",1.02
same,normalized growth,"S. cerevisiae deletion strains, locus YLR268W, strain sec22, stronger effect = lower value",0.627 (active)
same,normalized growth,"S. cerevisiae deletion strains, locus YLR320W, strain mms22, stronger effect = lower value",0.983
same,normalized growth,"S. cerevisiae deletion strains, locus YLR330W, strain CHS5, stronger effect = lower value",1.01
same,normalized growth,"S. cerevisiae deletion strains, locus YLR342W, strain FKS1 (second series), stronger effect = lower value",1.04
same,normalized growth,"S. cerevisiae deletion strains, locus YLR342W, strain FKS1, stronger effect = lower value",1.02
same,normalized growth,"S. cerevisiae deletion strains, locus YLR357W, strain rsc2, stronger effect = lower value",1.02
same,normalized growth,"S. cerevisiae deletion strains, locus YLR370C, strain arc18, stronger effect = lower value",1.01
same,normalized growth,"S. cerevisiae deletion strains, locus YLR371W, strain rom2, stronger effect = lower value",0.986
same,normalized growth,"S. cerevisiae deletion strains, locus YLR384C, strain iki3, stronger effect = lower value",1
same,normalized growth,"S. cerevisiae deletion strains, locus YLR418C, strain cdc73, stronger effect = lower value",0.471 (active)
same,normalized growth,"S. cerevisiae deletion strains, locus YML016C, strain PPZ1, stronger effect = lower value",1.01
same,normalized growth,"S. cerevisiae deletion strains, locus YML032C, strain rad52, stronger effect = lower value",0.417 (active)
same,normalized growth,"S. cerevisiae deletion strains, locus YML120C, strain ndi1, stronger effect = lower value",1.01
same,normalized growth,"S. cerevisiae deletion strains, locus YML124C, strain tub3, stronger effect = lower value",0.829 (active)
same,normalized growth,"S. cerevisiae deletion strains, locus YMR058W, strain fet3, stronger effect = lower value",1.01
same,normalized growth,"S. cerevisiae deletion strains, locus YMR078C, strain ctf18, stronger effect = lower value",0.838 (active)
same,normalized growth,"S. cerevisiae deletion strains, locus YMR125W, strain sto1, stronger effect = lower value",0.987
same,normalized growth,"S. cerevisiae deletion strains, locus YMR129W, stronger effect = lower value",0.994
same,normalized growth,"S. cerevisiae deletion strains, locus YMR205C, strain PFK2, stronger effect = lower value",1.02
same,normalized growth,"S. cerevisiae deletion strains, locus YMR223W, strain ubp8, stronger effect = lower value",0.81 (active)
same,normalized growth,"S. cerevisiae deletion strains, locus YMR231W, strain pep5, stronger effect = lower value",0.999
same,normalized growth,"S. cerevisiae deletion strains, locus YMR263W, strain SAP30, stronger effect = lower value",1.01
same,normalized growth,"S. cerevisiae deletion strains, locus YMR307W, strain GAS1, stronger effect = lower value",0.974
same,normalized growth,"S. cerevisiae deletion strains, locus YNL067W, strain RPL9B, stronger effect = lower value",1.02
same,normalized growth,"S. cerevisiae deletion strains, locus YNL071W, strain lat1, stronger effect = lower value",0.998
same,normalized growth,"S. cerevisiae deletion strains, locus YNL128W, strain TEP1, stronger effect = lower value",1.02
same,normalized growth,"S. cerevisiae deletion strains, locus YNL153C, strain GIM3, stronger effect = lower value",1.01
same,normalized growth,"S. cerevisiae deletion strains, locus YNL183C, strain NPR1, stronger effect = lower value",0.97
same,normalized growth,"S. cerevisiae deletion strains, locus YNL209W, strain ssb2, stronger effect = lower value",0.998
same,normalized growth,"S. cerevisiae deletion strains, locus YNL233W, strain BNI4, stronger effect = lower value",1.01
same,normalized growth,"S. cerevisiae deletion strains, locus YNL248C, strain rpa49, stronger effect = lower value",0.977
same,normalized growth,"S. cerevisiae deletion strains, locus YNL250W, strain rad50, stronger effect = lower value",1
same,normalized growth,"S. cerevisiae deletion strains, locus YNL271C, strain bni1, stronger effect = lower value",0.895 (active)
same,normalized growth,"S. cerevisiae deletion strains, locus YNL298W, strain CLA4, stronger effect = lower value",0.918
same,normalized growth,"S. cerevisiae deletion strains, locus YNL307C, strain MCK1, stronger effect = lower value",0.847 (active)
same,normalized growth,"S. cerevisiae deletion strains, locus YNL322C, strain KRE1 (second series), stronger effect = lower value",0.991
same,normalized growth,"S. cerevisiae deletion strains, locus YNL322C, strain KRE1, stronger effect = lower value",1.01
same,normalized growth,"S. cerevisiae deletion strains, locus YNR049C, strain mso1, stronger effect = lower value",0.994
same,normalized growth,"S. cerevisiae deletion strains, locus YNR052C, strain pop2, stronger effect = lower value",0.476 (active)
same,normalized growth,"S. cerevisiae deletion strains, locus YOL006C, strain TOP1, stronger effect = lower value",1.04
same,normalized growth,"S. cerevisiae deletion strains, locus YOL012C, strain htz1",0.221
same,normalized growth,"S. cerevisiae deletion strains, locus YOL147C, strain pex11, stronger effect = lower value",0.516 (active)
same,normalized growth,"S. cerevisiae deletion strains, locus YOR001W, strain rrp6, stronger effect = lower value",1.02
same,normalized growth,"S. cerevisiae deletion strains, locus YOR061W, strain CKA2, stronger effect = lower value",1.01
same,normalized growth,"S. cerevisiae deletion strains, locus YOR069W, strain VPS5, stronger effect = lower value",1.01
same,normalized growth,"S. cerevisiae deletion strains, locus YOR070C, strain gyp1, stronger effect = lower value",0.995
same,normalized growth,"S. cerevisiae deletion strains, locus YOR080W, strain dia2, stronger effect = lower value",1
same,normalized growth,"S. cerevisiae deletion strains, locus YOR083W, strain WHI5, stronger effect = lower value",0.988
same,normalized growth,"S. cerevisiae deletion strains, locus YOR106W, strain vam3, stronger effect = lower value",1.03
same,normalized growth,"S. cerevisiae deletion strains, locus YOR136W, strain idh2, stronger effect = lower value",0.953
same,normalized growth,"S. cerevisiae deletion strains, locus YOR144C, strain elg1, stronger effect = lower value",0.645 (active)
same,normalized growth,"S. cerevisiae deletion strains, locus YOR184W, strain ser1, stronger effect = lower value",0.636 (active)
same,normalized growth,"S. cerevisiae deletion strains, locus YOR231W, strain MKK1, stronger effect = lower value",1.01
same,normalized growth,"S. cerevisiae deletion strains, locus YOR265W, strain rbl2, stronger effect = lower value",1
same,normalized growth,"S. cerevisiae deletion strains, locus YOR270C, strain vph1, stronger effect = lower value",0.996
same,normalized growth,"S. cerevisiae deletion strains, locus YOR290C, strain snf2, stronger effect = lower value",0.972
same,normalized growth,"S. cerevisiae deletion strains, locus YOR316C, strain cot1, stronger effect = lower value",0.969
same,normalized growth,"S. cerevisiae deletion strains, locus YPL051W, strain arl3, stronger effect = lower value",1.01
same,normalized growth,"S. cerevisiae deletion strains, locus YPL055C, strain LGE1, stronger effect = lower value",1.07
same,normalized growth,"S. cerevisiae deletion strains, locus YPL078C, strain atp4, stronger effect = lower value",1.03
same,normalized growth,"S. cerevisiae deletion strains, locus YPL106C, strain sse1, stronger effect = lower value",0.997
same,normalized growth,"S. cerevisiae deletion strains, locus YPL240C, strain hsp82, stronger effect = lower value",0.998
same,normalized growth,"S. cerevisiae deletion strains, locus YPL241C, strain CIN2, stronger effect = lower value",1.01
same,normalized growth,"S. cerevisiae deletion strains, locus YPL256C, strain CLN2, stronger effect = lower value",0.995
same,normalized growth,"S. cerevisiae deletion strains, locus YPR119W, strain clb2, stronger effect = lower value",0.935
same,normalized growth,"S. cerevisiae deletion strains, locus YPR141C, strain kar3, stronger effect = lower value",0.995
same,normalized growth,"S. cerevisiae deletion strains, locus YPR163C, strain tif3, stronger effect = lower value",0.725 (active)
same,normalized growth,"S. cerevisiae deletion strains, locus YPR167C, strain met16, stronger effect = lower value",0.858 (active)
same,normalized growth,"S. cerevisiae deletion strains, strain wtn01, stronger effect = lower value",0.866 (active)
same,normalized growth,"S. cerevisiae strains, strain wild type, stronger effect = lower value",1.02
